Experimental findings from PMC7862700, “An all-to-all approach to the identification of sequence-specific readers for epigenetic DNA modifications on cytosine” are described below.

What all share (assay): DAPPL (digital affinity profiling via proximity ligation, sequencing); 10 mM Tris-HCl pH 7.5, 50 mM NaCl, 1 mM DTT, 4% glycerol, room temperature, 30 min; GST-TFs on glutathione beads, 16-mer random dsDNA library, 0.1% formaldehyde crosslink after washing; high values mean tight binding
One experiment addresses T1, FEV (Homo sapiens, UniProt Q99581 1-238).
T1 sequence: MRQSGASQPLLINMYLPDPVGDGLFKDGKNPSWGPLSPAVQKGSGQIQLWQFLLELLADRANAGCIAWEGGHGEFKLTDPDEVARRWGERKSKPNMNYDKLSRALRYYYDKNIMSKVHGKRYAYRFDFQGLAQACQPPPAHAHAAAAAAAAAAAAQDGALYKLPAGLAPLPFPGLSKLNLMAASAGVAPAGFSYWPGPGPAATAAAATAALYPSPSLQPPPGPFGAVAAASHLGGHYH
To be noted: protein: recombinant; tags: N-terminal GST; dsDNA, one strand shown. The essentials:
(§1)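 Binding signal is defined as a hexamer's read frequency for one factor over its frequency for the tag-only sample. To obtain reads, GST-fused human transcription factors were expressed in yeast, captured on glutathione beads, barcoded with DNA and pooled with that sample. Pools met 200 nmole of a 16-mer random double-stranded DNA library in Tris/NaCl/DTT/glycerol buffer for 30 min at room temperature before washing, 0.1% formaldehyde crosslinking, proximity ligation (BsaI/T4 ligase, 1 h, 37 °C), PCR and Illumina NextSeq500 sequencing.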

A further experiment deals with ETV5 (Homo sapiens, UniProt P41161 1-510). The settings on record: protein: recombinant; tags: N-terminal GST; dsDNA, one strand shown. A digest of the protocol:
as §1

In the next experiment the target is HSF1 (Homo sapiens, UniProt Q00613 1-529). To be noted: protein: recombinant; tags: N-terminal GST; chain copies: 3; dsDNA, one strand shown. A digest of the protocol: as §1
Sequence of HSF1 (Q00613 whole entry): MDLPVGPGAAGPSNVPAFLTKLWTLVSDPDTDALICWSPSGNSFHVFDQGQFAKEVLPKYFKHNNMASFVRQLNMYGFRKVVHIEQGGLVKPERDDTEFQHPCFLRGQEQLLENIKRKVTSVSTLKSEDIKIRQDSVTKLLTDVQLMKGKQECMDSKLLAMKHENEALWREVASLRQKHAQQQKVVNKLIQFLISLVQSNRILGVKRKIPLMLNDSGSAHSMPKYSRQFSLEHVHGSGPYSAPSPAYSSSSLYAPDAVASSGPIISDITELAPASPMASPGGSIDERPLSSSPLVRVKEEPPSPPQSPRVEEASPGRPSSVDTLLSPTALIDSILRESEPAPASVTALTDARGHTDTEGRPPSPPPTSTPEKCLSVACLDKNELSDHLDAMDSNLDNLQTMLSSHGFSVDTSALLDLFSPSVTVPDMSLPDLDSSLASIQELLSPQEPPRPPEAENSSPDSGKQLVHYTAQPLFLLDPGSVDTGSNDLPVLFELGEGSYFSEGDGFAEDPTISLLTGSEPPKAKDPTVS
A further experiment deals with T2, SPIC (Homo sapiens, UniProt Q8N5J4 1-248).
T2 sequence: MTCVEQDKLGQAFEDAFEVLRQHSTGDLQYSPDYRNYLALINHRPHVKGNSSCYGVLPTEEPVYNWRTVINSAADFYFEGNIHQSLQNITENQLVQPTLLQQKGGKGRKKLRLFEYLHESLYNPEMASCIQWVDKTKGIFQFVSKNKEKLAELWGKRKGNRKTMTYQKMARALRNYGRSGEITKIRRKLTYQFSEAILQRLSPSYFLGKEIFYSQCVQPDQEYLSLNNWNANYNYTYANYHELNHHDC
To be noted: protein: recombinant; tags: N-terminal GST; dsDNA, one strand shown. A digest of the protocol:
as §1

The next experiment has as its target ELF4 (Homo sapiens, UniProt Q99607 1-663). To be noted: protein: recombinant; tags: N-terminal GST; dsDNA, one strand shown. A digest of the protocol:
as §1

The target of a further experiment is T3, ELK4 (Homo sapiens, UniProt P28324-2 1-405).
T3 sequence: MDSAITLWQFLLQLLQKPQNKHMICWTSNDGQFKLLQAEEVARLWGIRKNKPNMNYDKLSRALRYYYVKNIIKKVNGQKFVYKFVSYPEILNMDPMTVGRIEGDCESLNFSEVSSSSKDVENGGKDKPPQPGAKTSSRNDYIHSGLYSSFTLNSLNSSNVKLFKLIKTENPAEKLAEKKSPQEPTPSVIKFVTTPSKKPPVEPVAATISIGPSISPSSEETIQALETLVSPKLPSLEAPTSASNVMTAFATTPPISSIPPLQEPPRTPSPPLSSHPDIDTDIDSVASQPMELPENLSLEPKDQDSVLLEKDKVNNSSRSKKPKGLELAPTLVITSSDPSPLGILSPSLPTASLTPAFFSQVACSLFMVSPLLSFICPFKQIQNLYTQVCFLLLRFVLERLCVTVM
To be noted: protein: recombinant; tags: N-terminal GST; dsDNA, one strand shown. A digest of the protocol:
as §1

The target of another experiment is T4, ETV2 (Homo sapiens, UniProt O00321 1-342).
T4 sequence: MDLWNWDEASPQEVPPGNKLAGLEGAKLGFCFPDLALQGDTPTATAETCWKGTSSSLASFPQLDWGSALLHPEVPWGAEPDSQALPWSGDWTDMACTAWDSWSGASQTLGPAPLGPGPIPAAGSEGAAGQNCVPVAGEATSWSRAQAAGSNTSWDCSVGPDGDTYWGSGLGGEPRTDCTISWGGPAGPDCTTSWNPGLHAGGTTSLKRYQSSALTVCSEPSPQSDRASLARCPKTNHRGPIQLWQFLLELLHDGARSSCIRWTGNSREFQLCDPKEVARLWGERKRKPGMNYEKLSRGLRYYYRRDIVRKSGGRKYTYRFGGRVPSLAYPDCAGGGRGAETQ
The settings on record: protein: recombinant; tags: N-terminal GST; dsDNA, one strand shown. The essentials: as §1

The target in the next experiment is T5, ELF3 (Homo sapiens, UniProt P78545 1-371).
T5 sequence: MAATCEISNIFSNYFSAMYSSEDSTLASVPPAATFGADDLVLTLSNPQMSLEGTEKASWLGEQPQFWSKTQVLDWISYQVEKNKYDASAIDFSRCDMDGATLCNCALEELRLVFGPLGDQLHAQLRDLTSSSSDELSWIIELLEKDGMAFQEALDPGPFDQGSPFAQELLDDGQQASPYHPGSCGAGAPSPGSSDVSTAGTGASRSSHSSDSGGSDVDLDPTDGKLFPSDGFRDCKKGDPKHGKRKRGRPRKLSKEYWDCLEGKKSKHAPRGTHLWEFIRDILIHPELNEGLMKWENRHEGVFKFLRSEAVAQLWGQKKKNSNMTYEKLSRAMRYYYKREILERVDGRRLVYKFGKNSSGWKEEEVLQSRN
The settings on record: protein: recombinant; tags: N-terminal GST; dsDNA, one strand shown. A digest of the protocol:
as §1

The target of a further experiment is CRX (Homo sapiens, UniProt O43186 1-299). To be noted: protein: recombinant; tags: N-terminal GST; dsDNA, one strand shown. The essentials:
as §1

Another experiment concerns the target ETV1 (Homo sapiens, UniProt P50549 1-477). To be noted: protein: recombinant; tags: N-terminal GST; dsDNA, one strand shown. A digest of the protocol: as §1
In another experiment the target is T6, ERF (Homo sapiens, UniProt P50548 1-548).
T6 sequence: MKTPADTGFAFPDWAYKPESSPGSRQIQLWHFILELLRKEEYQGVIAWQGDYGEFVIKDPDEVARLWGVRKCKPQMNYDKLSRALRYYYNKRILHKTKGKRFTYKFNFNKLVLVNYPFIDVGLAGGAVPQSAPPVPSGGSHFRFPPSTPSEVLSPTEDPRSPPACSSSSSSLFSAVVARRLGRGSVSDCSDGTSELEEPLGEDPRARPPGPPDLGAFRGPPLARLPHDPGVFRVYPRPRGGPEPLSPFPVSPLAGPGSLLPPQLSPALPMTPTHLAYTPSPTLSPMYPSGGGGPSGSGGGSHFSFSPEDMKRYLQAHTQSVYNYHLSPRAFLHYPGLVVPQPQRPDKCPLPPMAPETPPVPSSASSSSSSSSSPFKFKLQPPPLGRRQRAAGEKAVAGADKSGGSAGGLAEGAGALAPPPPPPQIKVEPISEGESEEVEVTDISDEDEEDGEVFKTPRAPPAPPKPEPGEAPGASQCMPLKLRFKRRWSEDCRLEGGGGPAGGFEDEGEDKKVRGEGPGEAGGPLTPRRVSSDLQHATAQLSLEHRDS
The settings on record: protein: recombinant; tags: N-terminal GST; dsDNA, one strand shown. A digest of the protocol: as §1

A further experiment concerns the target T7, ETV3L (Homo sapiens, UniProt Q6ZN32 1-361).
T7 sequence: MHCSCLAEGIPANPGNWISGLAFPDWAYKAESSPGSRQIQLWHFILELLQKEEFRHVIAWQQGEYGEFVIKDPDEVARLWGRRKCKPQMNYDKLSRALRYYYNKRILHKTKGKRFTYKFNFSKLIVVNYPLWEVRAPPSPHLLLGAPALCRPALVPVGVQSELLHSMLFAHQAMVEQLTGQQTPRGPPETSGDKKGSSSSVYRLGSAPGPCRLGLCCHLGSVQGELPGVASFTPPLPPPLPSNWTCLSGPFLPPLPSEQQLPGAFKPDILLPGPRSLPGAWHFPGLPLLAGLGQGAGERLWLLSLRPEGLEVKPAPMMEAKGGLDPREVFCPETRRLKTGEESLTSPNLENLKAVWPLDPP
To be noted: protein: recombinant; tags: N-terminal GST; dsDNA, one strand shown. A digest of the protocol: as §1

The target in another experiment is T8, ETS2 (Homo sapiens, UniProt P15036 1-469).
T8 sequence: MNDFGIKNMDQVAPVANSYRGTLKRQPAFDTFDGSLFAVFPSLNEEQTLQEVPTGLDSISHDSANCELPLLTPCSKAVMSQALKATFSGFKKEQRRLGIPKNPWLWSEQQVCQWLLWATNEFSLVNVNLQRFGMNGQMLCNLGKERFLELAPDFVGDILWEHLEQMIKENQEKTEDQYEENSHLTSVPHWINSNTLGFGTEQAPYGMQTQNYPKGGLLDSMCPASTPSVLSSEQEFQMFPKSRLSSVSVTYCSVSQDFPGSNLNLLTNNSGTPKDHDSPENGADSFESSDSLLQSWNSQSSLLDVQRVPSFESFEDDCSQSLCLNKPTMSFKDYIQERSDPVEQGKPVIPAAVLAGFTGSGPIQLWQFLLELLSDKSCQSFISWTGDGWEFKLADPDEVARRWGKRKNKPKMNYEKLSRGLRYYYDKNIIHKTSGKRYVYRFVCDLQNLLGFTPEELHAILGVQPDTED
To be noted: protein: recombinant; tags: N-terminal GST; dsDNA, one strand shown. A digest of the protocol: as §1

For the next experiment, the target named is T9, SPDEF (Homo sapiens, UniProt O95238 1-335).
T9 sequence: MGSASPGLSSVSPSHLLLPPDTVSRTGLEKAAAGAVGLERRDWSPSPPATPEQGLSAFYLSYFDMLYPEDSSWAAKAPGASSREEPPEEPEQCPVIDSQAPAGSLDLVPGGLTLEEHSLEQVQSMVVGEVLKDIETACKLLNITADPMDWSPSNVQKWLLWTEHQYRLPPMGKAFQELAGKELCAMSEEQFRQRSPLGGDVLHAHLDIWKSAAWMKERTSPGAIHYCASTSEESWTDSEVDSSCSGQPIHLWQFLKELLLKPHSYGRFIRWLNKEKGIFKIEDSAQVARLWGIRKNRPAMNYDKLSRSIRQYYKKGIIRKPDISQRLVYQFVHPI
The settings on record: protein: recombinant; tags: N-terminal GST; dsDNA, one strand shown. The essentials: as §1

In another experiment the target is T10, ETV7 (Homo sapiens, UniProt Q9Y603 1-341).
T10 sequence: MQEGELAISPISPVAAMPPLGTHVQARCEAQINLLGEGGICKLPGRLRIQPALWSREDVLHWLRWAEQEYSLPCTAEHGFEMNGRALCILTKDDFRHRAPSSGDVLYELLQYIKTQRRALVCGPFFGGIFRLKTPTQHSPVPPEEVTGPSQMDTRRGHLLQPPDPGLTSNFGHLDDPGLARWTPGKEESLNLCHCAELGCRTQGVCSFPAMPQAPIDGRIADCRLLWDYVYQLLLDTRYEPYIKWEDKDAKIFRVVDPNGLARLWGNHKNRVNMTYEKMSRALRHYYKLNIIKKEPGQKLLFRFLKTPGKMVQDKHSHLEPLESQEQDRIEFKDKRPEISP
To be noted: protein: recombinant; tags: N-terminal GST; dsDNA, one strand shown. The essentials:
as §1

The next experiment addresses T11, ELF5 (Homo sapiens, UniProt Q9UKW6-2 1-255).
T11 sequence: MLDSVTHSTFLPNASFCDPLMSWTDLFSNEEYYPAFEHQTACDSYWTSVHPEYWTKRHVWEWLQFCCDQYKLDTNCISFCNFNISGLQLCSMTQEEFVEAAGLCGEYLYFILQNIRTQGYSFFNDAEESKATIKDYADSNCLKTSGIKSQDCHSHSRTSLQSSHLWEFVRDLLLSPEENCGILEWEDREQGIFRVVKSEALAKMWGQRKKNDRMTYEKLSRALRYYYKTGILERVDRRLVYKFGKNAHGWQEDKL
To be noted: protein: recombinant; tags: N-terminal GST; dsDNA, one strand shown. A digest of the protocol:
as §1

The target of the next experiment is T12, ETV3 (Homo sapiens, UniProt P41162-2 1-143).
T12 sequence: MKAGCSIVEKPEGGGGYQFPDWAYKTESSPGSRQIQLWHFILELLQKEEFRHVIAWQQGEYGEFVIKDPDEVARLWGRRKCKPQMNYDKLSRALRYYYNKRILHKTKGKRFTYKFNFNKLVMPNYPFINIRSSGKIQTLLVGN
To be noted: protein: recombinant; tags: N-terminal GST; dsDNA, one strand shown. A digest of the protocol:
as §1

The target of the next experiment is ETV6 (Homo sapiens, UniProt P41212 1-452). To be noted: protein: recombinant; tags: N-terminal GST; dsDNA, one strand shown. The essentials:
as §1

Sequence of ETV5 (P41161 whole entry): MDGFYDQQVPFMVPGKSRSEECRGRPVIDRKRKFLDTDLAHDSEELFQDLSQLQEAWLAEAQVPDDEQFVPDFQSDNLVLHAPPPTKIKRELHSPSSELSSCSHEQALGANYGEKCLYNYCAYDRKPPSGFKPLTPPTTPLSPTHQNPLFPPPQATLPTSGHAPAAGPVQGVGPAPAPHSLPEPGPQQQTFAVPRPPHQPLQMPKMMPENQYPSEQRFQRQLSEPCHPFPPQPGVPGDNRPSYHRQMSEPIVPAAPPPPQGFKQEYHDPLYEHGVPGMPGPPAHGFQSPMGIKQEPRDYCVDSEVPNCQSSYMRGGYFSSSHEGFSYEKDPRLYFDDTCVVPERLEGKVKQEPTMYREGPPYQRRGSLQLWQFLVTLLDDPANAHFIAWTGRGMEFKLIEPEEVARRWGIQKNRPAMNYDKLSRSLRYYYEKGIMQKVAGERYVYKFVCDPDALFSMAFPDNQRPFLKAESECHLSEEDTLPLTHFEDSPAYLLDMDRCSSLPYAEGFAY
Sequence of ETV6 (P41212 whole entry): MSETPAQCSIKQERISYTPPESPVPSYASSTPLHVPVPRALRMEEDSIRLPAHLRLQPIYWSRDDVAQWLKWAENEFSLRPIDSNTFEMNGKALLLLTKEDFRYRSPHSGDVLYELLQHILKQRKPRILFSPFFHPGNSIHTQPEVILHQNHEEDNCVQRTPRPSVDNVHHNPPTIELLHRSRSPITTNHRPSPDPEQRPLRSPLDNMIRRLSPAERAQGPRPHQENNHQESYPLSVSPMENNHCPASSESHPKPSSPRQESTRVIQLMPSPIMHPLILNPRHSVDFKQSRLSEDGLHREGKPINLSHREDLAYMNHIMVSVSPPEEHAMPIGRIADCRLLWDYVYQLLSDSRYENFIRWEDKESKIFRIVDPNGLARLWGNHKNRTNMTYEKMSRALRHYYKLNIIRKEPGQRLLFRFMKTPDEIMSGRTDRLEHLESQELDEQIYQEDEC
Sequence of ETV1 (P50549 whole entry): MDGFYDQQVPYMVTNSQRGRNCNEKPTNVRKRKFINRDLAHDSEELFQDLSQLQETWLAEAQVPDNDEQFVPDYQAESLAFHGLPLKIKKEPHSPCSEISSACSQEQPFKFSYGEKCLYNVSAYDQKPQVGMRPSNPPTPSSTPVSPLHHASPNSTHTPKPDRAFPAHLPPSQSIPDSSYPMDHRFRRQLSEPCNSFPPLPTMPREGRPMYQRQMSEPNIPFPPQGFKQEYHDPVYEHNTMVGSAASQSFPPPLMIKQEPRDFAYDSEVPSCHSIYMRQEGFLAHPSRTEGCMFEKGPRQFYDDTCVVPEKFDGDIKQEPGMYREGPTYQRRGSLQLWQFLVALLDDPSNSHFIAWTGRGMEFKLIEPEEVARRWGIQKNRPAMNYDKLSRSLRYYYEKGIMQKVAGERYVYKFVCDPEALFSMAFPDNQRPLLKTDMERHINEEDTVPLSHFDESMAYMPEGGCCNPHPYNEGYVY
Sequence of ELF4 (Q99607 whole entry): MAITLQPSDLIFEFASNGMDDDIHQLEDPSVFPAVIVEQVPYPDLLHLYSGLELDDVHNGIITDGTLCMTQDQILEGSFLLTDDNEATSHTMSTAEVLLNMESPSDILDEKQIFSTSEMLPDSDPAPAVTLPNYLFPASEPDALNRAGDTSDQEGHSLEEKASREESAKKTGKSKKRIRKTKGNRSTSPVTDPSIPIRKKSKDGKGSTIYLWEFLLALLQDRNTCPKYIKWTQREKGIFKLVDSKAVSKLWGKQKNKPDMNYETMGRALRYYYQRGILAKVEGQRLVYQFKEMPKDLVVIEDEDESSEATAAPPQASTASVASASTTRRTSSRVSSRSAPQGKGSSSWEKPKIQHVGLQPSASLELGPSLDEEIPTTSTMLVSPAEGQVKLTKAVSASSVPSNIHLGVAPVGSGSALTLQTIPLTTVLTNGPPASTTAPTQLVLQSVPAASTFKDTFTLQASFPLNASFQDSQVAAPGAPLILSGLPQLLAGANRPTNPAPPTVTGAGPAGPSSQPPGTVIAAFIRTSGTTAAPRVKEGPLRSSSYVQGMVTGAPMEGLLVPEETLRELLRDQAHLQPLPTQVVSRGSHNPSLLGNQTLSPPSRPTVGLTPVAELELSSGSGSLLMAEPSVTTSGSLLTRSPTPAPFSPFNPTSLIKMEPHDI
Sequence of CRX (O43186 whole entry): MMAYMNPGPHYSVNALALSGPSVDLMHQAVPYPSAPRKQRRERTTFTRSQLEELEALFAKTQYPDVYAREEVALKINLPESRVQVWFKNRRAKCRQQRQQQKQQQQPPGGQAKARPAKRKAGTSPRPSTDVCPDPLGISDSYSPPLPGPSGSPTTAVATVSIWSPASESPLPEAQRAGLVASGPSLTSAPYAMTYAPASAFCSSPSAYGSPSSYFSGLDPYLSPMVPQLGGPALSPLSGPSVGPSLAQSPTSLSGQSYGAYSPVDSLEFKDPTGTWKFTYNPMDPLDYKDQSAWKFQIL

Turning to CTCCTC, the binding signal in the experiment with FEV was 1.37 fold enrichment (6-mer frequency, TF over GST control); in the experiment with ETV5 it was 1.23 fold enrichment (6-mer frequency, TF over GST control); in the experiment with HSF1, 1.16 fold enrichment (6-mer frequency, TF over GST control); with SPIC, 1.3 fold enrichment (6-mer frequency, TF over GST control); with ELF4, 1.47 fold enrichment (6-mer frequency, TF over GST control); with ELK4, 1.41 fold enrichment (6-mer frequency, TF over GST control). Moreover, the binding signal with ETV2 was 1.39 fold enrichment (6-mer frequency, TF over GST control); with ELF3, 1.3 fold enrichment (6-mer frequency, TF over GST control); with CRX, 1.08 fold enrichment (6-mer frequency, TF over GST control); in the experiment with ETV1, 1.39 fold enrichment (6-mer frequency, TF over GST control); with ERF, 1.32 fold enrichment (6-mer frequency, TF over GST control); with ETV3L it was 1.61 fold enrichment (6-mer frequency, TF over GST control). The binding signal with ETS2 was 1.33 fold enrichment (6-mer frequency, TF over GST control); in the experiment with SPDEF it was 1.29 fold enrichment (6-mer frequency, TF over GST control); in the experiment with ETV7, 1.29 fold enrichment (6-mer frequency, TF over GST control); with ELF5, 1.32 fold enrichment (6-mer frequency, TF over GST control); with ETV3, 1.22 fold enrichment (6-mer frequency, TF over GST control); with ETV6, 1.38 fold enrichment (6-mer frequency, TF over GST control).
